This is one part of a sample in which hits are shown more often than they occur.
nsP2pro primary: CHIKV nsP2 protease inhibition, primary qHTS; Potency, µM (titrated, usually from 24.9 µM), most hits filed as inhibitors; 31,000 tested, 1.1% active; Q8JUX6; AID 1964107; FRET peptide cleavage, nsP2pro, fluorescence 1 h; further: nearly all actives have a fitted effect of over 60% in size
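Enzyme 150 nM, substrate 2.5 uM (both final); Tris-HCl 10 mM pH 8.0 + 0.01% Tween 20; cpd up to 25 uM, 7 pts; 15 min preinc., 1 h RT; fluorescence ex 525/em 598.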
CHIKV nsP2 cell: inhibits CHIKV nsP2 protease in cells. shares compounds with nsP2pro primary. cell-based CHIKV nsP2 protease reporter assay. Potency, µM (doses to about 51.1 µM), actives largely listed as inhibitors. 450 tested, 10% active. AID 1964100; further: nearly all actives have a fitted effect of over 70% in size
Target sequence (Q8JUX6 220-798 limits assumed): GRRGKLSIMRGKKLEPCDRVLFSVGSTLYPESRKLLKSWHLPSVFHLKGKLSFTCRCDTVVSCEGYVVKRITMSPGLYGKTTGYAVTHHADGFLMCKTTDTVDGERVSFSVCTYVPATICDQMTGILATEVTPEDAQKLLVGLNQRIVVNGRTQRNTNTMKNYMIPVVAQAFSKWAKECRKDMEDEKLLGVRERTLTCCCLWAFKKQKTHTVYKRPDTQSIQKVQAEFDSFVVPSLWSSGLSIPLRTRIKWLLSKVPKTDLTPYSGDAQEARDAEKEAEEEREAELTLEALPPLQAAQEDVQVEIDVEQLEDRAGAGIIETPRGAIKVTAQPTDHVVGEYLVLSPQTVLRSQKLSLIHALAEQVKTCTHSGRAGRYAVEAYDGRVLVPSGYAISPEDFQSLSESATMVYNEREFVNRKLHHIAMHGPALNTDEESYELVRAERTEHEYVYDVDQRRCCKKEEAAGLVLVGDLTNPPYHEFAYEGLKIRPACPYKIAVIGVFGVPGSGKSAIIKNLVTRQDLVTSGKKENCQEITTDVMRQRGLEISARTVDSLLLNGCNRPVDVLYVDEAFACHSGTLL
NSP2 full ctr: selectivity test for CHIKV nsP2 protease inhibitors: full-length NSP2; shares compounds with nsP2pro primary; Full-length CHIKV NSP2 protease enzymatic counterscreen; Potency, µM (titrated, usually from 50.7 µM), hits mostly inhibitors; 410 tested, 39% active; AID 1964101; further: nearly all actives have a fitted effect of over 65% in size
Furin counter: selectivity counter-screen for CHIKV nsP2 protease inhibitors: human furin; shares compounds with nsP2pro primary; Recombinant human furin enzymatic counterscreen, fluorogenic substrate; Potency, µM (titrated, usually from 50.6 µM), usual class: inhibitors; 410 tested, 6% active; AID 1964102
NS23 peptide cs: blocks CHIKV nsP2 protease cleavage of endogenous NS2/3 peptide; shares compounds with nsP2pro primary; Purified CHIKV nsP2 protease, endogenous NS2/3 peptide cleavage; Potency, µM (doses to about 51 µM), hits mostly inhibitors; 410 tested, 34% active; further: nearly all actives have a fitted effect of over 55% in size
Papain cs: inhibits papain in a CHIKV nsP2 protease selectivity counterscreen. shares compounds with nsP2pro primary. purified papain protease activity, enzymatic inhibition. Potency, µM (titrated, usually from 51 µM), actives largely listed as inhibitors. 410 tested, 5% active. AID 1964104
nsP2pro conf qHTS: CHIKV nsP2 protease inhibition, confirmatory qHTS; shares compounds with nsP2pro primary; CHIKV nsP2 protease enzymatic activity, qHTS; Potency, µM (highest dose often 25.5 µM), hits mostly inhibitors; 410 tested, 43% active; further: nearly all actives have a fitted effect of over 75% in size
HCV NS3 4A cs: inhibits HCV NS3/4A protease in an nsP2pro selectivity counterscreen | HCV NS3/4A protease biochemical counterscreen | shares compounds with nsP2pro primary | AID 1964106 | 410 tested, 20% active | Potency, µM (series often up to 50.9 µM), usual class: inhibitors; further: nearly all actives have a fitted effect of over 55% in size
A number is an active result; 0 = inactive; ? = inconclusive; ! = not active in a repeat. The call rests on the fitted dose curve.

SMILES	nsP2pro primary	others
Cc1ccc(-c2cc(C(=O)NCc3cccs3)nn3cnnc23)cc1	0
COc1ccccc1OC1(C(=O)O)CCN(Cc2ccc(-c3ccn[nH]3)o2)CC1	1µM	CHIKV nsP2 cell=?;NSP2 full ctr=?;Furin counter=0;NS23 peptide cs=0;Papain cs=0;nsP2pro conf qHTS=0;HCV NS3 4A cs=0
C=C1[C@@H](C)C2[C@H](Cc3ccccc3)NC(=O)[C@@]23C(/C=C/C[C@H](C)C[C@@](C)(O)/C=C/[C@@H]3OC(C)=O)[C@@H]1O (some centres undefined)	0
CC(=O)Nc1sc2c(c1Br)CCNC2	0
O=C(O)c1ccc(C(=O)O)cc1	0
CN1CCCC1c1nc(C2CN(S(=O)(=O)c3ccc(C#N)cc3)C2)no1 (centres undefined)	0
O=c1cc2nc(-c3ccccc3)nc(SCCN3CCC(F)(F)CC3)n2[nH]1	0
Cc1ncoc1C(=O)N1CCC2(CC1)CC(N(Cc1ccccc1)C1CC1)CCO2 (centres undefined)	0
CC(C)CNC(=O)c1cc(-c2ccsc2)nc2c1cnn2C	0
O=C(Nc1cccc(F)c1)[C@@H]1C[C@@H](c2cccc(C(F)(F)F)c2)N(CC2CCOCC2)C1	0
Cc1cc(C=CC#N)cc(C)c1Nc1nc(Nc2ccc3c(c2)OCO3)c2[nH]cnc2n1	0
CCCN(Cc1cccs1)c1ncnc2ccc(-c3ccc4c(c3)OCO4)cc12	0
O=C(C1CCCN1[S+](=O)([O-])c1cccc(C(F)(F)F)c1)N1CCC(N2Cc3cccn3C2=O)CC1 (centres undefined)	0
Cc1ccccc1Cn1c(C(=O)O)c(CNCc2cccc(F)c2)c2ccccc21	0
CC(=O)Nc1ccc(NC(=O)c2nc(S(=O)(=O)Cc3ccc(F)cc3)ncc2Cl)cc1	?	CHIKV nsP2 cell=2.31µM;NSP2 full ctr=?;Furin counter=0;NS23 peptide cs=4.61µM;Papain cs=0;nsP2pro conf qHTS=5.04µM;HCV NS3 4A cs=0
COc1cccc(CNc2ccc(S(=O)(=O)Nc3ccccn3)cc2)c1O	0
Cc1noc(C)c1-c1cnc(Nc2ccc(CN3CCN(C)CC3)cc2)c2c1CCO2	0
OC[C@@]1(O)CO[C@H](OC[C@H]2O[C@@H](OC(CCCCc3ccc(O)cc3)CCc3ccc(O)cc3)[C@H](O)[C@@H](O)[C@@H]2O)[C@@H]1O (some centres undefined)	0
CCCCCCN(CCC(=O)NCCc1ccccc1)C(=O)c1cc(C)oc1C	0
Cc1ccc(CNC(=O)N2CCCC(c3nn[nH]n3)C2)cc1 (centres undefined)	0
Cc1ccc(S(=O)(=O)Nc2ccc(F)cc2C(=O)Nc2nc(-c3ccccc3)cs2)cc1	0
CCCC(=O)OC[C@@H](OC(=O)CCC)[C@@H](OC(=O)CCC)[C@H](Cn1c2nc(=O)[nH]c(=O)c-2nc2cc(C)c(C)cc21)OC(=O)CCC	0.7µM	CHIKV nsP2 cell=0;NSP2 full ctr=0;Furin counter=0;NS23 peptide cs=0;Papain cs=?;nsP2pro conf qHTS=0;HCV NS3 4A cs=0
O=C1N(C2CCN(S(=O)(=O)c3cnc[nH]3)CC2)C(c2ccccc2)C12CCCC2 (centres undefined)	0
Cc1cccc(C(=O)Nc2ccc(N3CCC(CCN4CCOCC4)CC3)c(C(=O)O)c2)c1	4.5µM!	CHIKV nsP2 cell=0;NSP2 full ctr=0;Furin counter=0;NS23 peptide cs=0;Papain cs=0;nsP2pro conf qHTS=0;HCV NS3 4A cs=?
NC(=O)C1CCN(c2ncc(-c3ccc4c(c3)OCO4)s2)CC1	0

Assay outcomes: PubChem, National Center for Advancing Translational Sciences (NCATS)
